Experimental data reported in PubChem BioAssay (NCATS).
“And” between values parts separate entries of the source, which are not always exact repeats. Equal values may be shown once. Records with an inconclusive call do not appear. A call without a number means that no potency is given here. The source made the active and inactive calls. The call rests on the fitted dose curve; in most records, active means well fitted curve in the direction sought with a large enough effect; inconclusive means small, poorly fitted or top-dose-only effect, or another doubt; inactive means no such curve, though single readings can be large; an effect the other way counts as inactive or inconclusive.

Assays:
[1] = qHTS of pediatric cancer cell lines to identify multiple opportunities for drug repurposing: Primary screen for Rh18 cells (AID 1347102); further: nearly all actives have a fitted effect of over 65% in size; further: potency means the concentration at half of the fitted maximal effect
Summary of the method: (§1)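 Cells (500-1,000/well) rested 5 h, then received compounds for 48 h; metabolically active cells were measured by CellTiter-Glo luminescence. Final concentrations spanned up to 46 µM (MIPE, 11-point) or 0.59 nM-46 µM (NPC, 8-point) in primary screens, 11-point in follow-ups.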

[2] = qHTS of pediatric cancer cell lines to identify multiple opportunities for drug repurposing: Primary screen for OHS-50 cells (AID 1347103); further: nearly all actives have a fitted effect of over 40% in size; further: potency means the concentration at half of the fitted maximal effect
Summary of the method: as §1

[3] = qHTS of pediatric cancer cell lines to identify multiple opportunities for drug repurposing: Primary screen for RD cells (AID 1347104); further: nearly all actives have a fitted effect of over 55% in size; further: potency means the concentration at half of the fitted maximal effect
Summary of the method: (§2)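 Cells seeded at 500-1,000 cells/well in growth media, rested 5 hours at 37 degrees C, 5% CO2, then dosed; MIPE compounds at 11-point (from 0.78 nM) and NPC at 8-point (from 0.59 nM) final concentrations. Viability by CellTiter-Glo luminescence after 48 hours.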

[4] = qHTS of pediatric cancer cell lines to identify multiple opportunities for drug repurposing: Primary screen for MG 63 (6-TG R) cells (AID 1347105); further: nearly all actives have a fitted effect of over 50% in size; further: potency means the concentration at half of the fitted maximal effect
Summary of the method: as §2

[5] = qHTS of pediatric cancer cell lines to identify multiple opportunities for drug repurposing: Primary screen for control Hh wild type fibroblast cells (AID 1347106); further: nearly all actives have a fitted effect of over 55% in size; further: potency means the concentration at half of the fitted maximal effect
Summary of the method: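 Viability after 48 h compound treatment at 37C, 500-1,000 cells/well, read as ATP luminescence with CellTiter-Glo. Primary screens used 11-point (MIPE, 0.78 nM-46 µM) or 8-point (NPC, 0.59 nM-46 µM) final concentrations; follow-up screens used 11-point dilutions.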

[6] = qHTS of pediatric cancer cell lines to identify multiple opportunities for drug repurposing: Primary screen for Rh30 cells (AID 1347107); further: series mostly up to about 46 µM; nearly all actives have a fitted effect of over 75% in size
Summary of the method: as §1

[7] = qHTS of pediatric cancer cell lines to identify multiple opportunities for drug repurposing: Primary screen for Rh41 cells (AID 1347108); further: nearly all actives have a fitted effect of over 70% in size; further: potency means the concentration at half of the fitted maximal effect
Summary of the method: as §2

[8] = qHTS of pediatric cancer cell lines to identify multiple opportunities for drug repurposing: Confirmatory screen for NB1643 cells (AID 1347109); further: nearly all actives have a fitted effect of over 45% in size; further: potency means the concentration at half of the fitted maximal effect
Summary of the method: as §1

[9] = qHTS of pediatric cancer cell lines to identify multiple opportunities for drug repurposing: Confirmatory screen for SK-N-MC cells (AID 1347111);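 further: cells exposed to compound for 48 h before the readout; nearly all actives have a fitted effect of over 70% in size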; further: potency means the concentration at half of the fitted maximal effect
Summary of the method: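 Seed 500-1,000 cells/well; rest 5 h at 37 degrees C. Pin-transfer compounds, 11-point titration. Incubate 48 h. Add CellTiter-Glo, 15 min RT, read luminescence.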

Row | SMILES | Potency [1] | Potency [2] | Potency [3] | Potency [4] | Potency [5] | Potency [6] | Potency [7] | Potency [8] | Potency [9]
1 | Cc1oc(=O)oc1CN1CCN(c2cc3c(cc2F)c(=O)c(C(=O)O)c2n3C(C)S2)CC1 (centres undefined) | inactive | inactive | inactive | inactive | inactive | inactive | inactive |  | 
2 | O=C(O)c1cccnc1 | inactive | inactive | inactive | inactive | inactive | inactive | inactive |  | 
3 | C[C@]12C=CC(=O)C=C1CC[C@@H]1[C@@H]2C(=O)C[C@@]2(C)[C@H]1CC[C@]2(O)C(=O)CO | inactive | inactive | inactive | inactive | inactive | inactive | inactive |  | 
4 | C1CCC(C(CC2CCCCN2)C2CCCCC2)CC1 (centres undefined) | 16.8 µM (active) and 26.4 µM (active) | 13.8 µM (active) and 19.3 µM (active) | 21.1 µM (active) and 29.6 µM (active) | 26.6 µM (active) |  | inactive |  |  | 
5 | N[C@@H](C(=O)N[C@@H]1C(=O)N2C(C(=O)O)=C(Cl)CS[C@H]12)c1ccccc1 | inactive | inactive | inactive | inactive | inactive | inactive | inactive |  | 
6 | CO[C@@H]1[C@@H](OC(N)=O)[C@@H](O)[C@H](Oc2ccc3c(O)c(NC(=O)c4ccc(O)c(CC=C(C)C)c4)c(=O)oc3c2C)OC1(C)C | inactive | inactive | inactive | inactive | inactive | inactive | inactive |  | 
7 | CCOCC(O)COc1ccc(NC(=O)CC[S+](C)C)cc1 (centres undefined) | inactive | inactive | inactive | inactive | inactive | inactive | inactive |  | 
8 | CC1=NN(c2ccccc2)C(=O)C1 | inactive | inactive | inactive | inactive | inactive | inactive | inactive |  | 
9 | COc1cc(NCc2ccc3nc(N)nc(N)c3c2C)cc(OC)c1OC | inactive | 19.3 µM (active) | 4.18 µM (active) and 119 nM (active) | inactive | inactive |  |  | 9.27 µM (active) | 0.657 µM (active)
10 | O=C(O)c1cn(C2CC2)c2cc(N3CCNCC3)c(F)cc2c1=O | inactive | inactive | inactive | inactive | inactive | inactive | inactive |  | 
11 | O=C(O)CCn1c2c(c3ccccc31)C[C@H](NS(=O)(=O)c1ccc(F)cc1)CC2 | inactive | inactive | inactive | inactive |  | inactive | inactive |  | 
12 | Nc1nc(N)nc(-c2cc(Cl)ccc2Cl)n1 | inactive | inactive | inactive | inactive | inactive | inactive | inactive |  | 1.17 µM (active)
13 | Cc1cccc(N(C)C(=S)Oc2ccc3ccccc3c2)c1 | inactive | 24.6 µM (active) | inactive | inactive | inactive | inactive | inactive | inactive | 
14 | CCn1cc(C(=O)O)c(=O)c2cc(F)c(N3CCNCC3)cc21 | inactive | inactive | inactive | inactive | inactive | inactive | inactive |  | 
15 | O=S(=O)(O)CCS | inactive | inactive | inactive | inactive | inactive | inactive | inactive |  | 
16 | CN1CCN(c2c(F)cc3c(=O)c(C(=O)O)cn(CCF)c3c2F)CC1 | inactive | inactive | inactive | inactive | inactive | inactive | inactive |  | 
17 | NC(=O)c1cccnc1 | inactive | inactive | inactive | inactive | inactive | inactive | inactive |  | 14.7 µM (active)
18 | S=P(N1CC1)(N1CC1)N1CC1 | inactive | 24.3 µM (active) | inactive | inactive | inactive | inactive | inactive |  | 3.69 µM (active)
19 | CCN(CC)CCn1c(=O)c(Cc2ccc(OC)cc2)nc2ccccc21 | inactive | inactive | inactive | inactive |  | inactive | inactive |  | 
20 | CS(=O)(=O)c1ccc([C@@H](O)[C@@H](CO)NC(=O)C(Cl)Cl)cc1 | inactive | inactive | inactive | inactive | inactive | inactive | inactive |  | 
21 | CC(=O)Oc1ccccc1C(=O)Nc1ncc([N+](=O)[O-])s1 | 42.9 µM (active) | 22.2 µM (active) | 42.9 µM (active) and 23.7 µM (active) | inactive | inactive |  |  |  | 
22 | OCc1ccc(-c2nn(Cc3ccccc3)c3ccccc23)o1 | inactive | 1.72 µM (active) | inactive | inactive | inactive | inactive |  |  | 
23 | CC(C)NCC(O)c1ccc(NS(C)(=O)=O)cc1 (centres undefined) | inactive | inactive | inactive | inactive | inactive | inactive |  | inactive | inactive
24 | O=P(O)(O)C(O)(Cc1cccnc1)P(=O)(O)O | inactive | inactive | inactive | inactive | inactive | inactive | inactive |  | 

Row | SMILES | Potency [1] | Potency [2] | Potency [3] | Potency [4] | Potency [5] | Potency [6] | Potency [7] | Potency [8] | Potency [9]
25 | CCOC(=O)c1ccc(C#Cc2ccc3c(c2)C(C)(C)CCS3)nc1 | inactive | 777 nM (active) and 54.4 nM (active) | inactive | inactive | inactive | inactive | inactive | inactive | 
26 | CC(=O)CC(c1ccccc1)c1c(O)c2ccccc2oc1=O (centres undefined) | inactive | inactive | inactive | inactive | inactive | inactive | inactive |  | 
27 | COc1cc2nc(N3CCCN(C)CC3)nc(NC3CCN(Cc4ccccc4)CC3)c2cc1OC | 9.35 µM (active) | 8.63 µM (active) | 8.33 µM (active) | 9.35 µM (active) | 16.6 µM (active) |  | 18.7 µM (active) | 20.8 µM (active) | 3.69 µM (active)
28 | CCCN[C@H]1CCc2nc(N)sc2C1 | inactive | inactive | inactive | inactive |  | inactive | inactive |  | 
29 | Cc1ccnc2c1NC(=O)c1cccnc1N2C1CC1 | inactive | inactive | inactive | inactive |  | inactive | inactive |  | 
30 | O=C(O)CSCC(=O)NC1CCSC1=O (centres undefined) | inactive | inactive | inactive | inactive | inactive | inactive | inactive |  | 
31 | CCCc1cc(C(N)=S)ccn1 | inactive | inactive | inactive | inactive | inactive | inactive | inactive |  | 
32 | NC(=O)N1c2ccccc2CC(=O)c2ccccc21 | inactive | inactive | inactive | inactive | inactive | inactive | inactive |  | 
33 | CCCCS(=N)(=O)CCC(N)C(=O)O (centres undefined) | inactive | inactive | inactive | inactive |  | inactive | inactive |  | 
34 | CC(N)C12CC3CC(CC(C3)C1)C2 (centres undefined) | inactive | inactive | inactive | inactive | inactive | inactive | inactive |  | 
35 | Cc1noc(NS(=O)(=O)c2ccc(N)cc2)c1C | inactive | inactive | inactive | inactive | inactive | inactive | inactive |  | 
36 | CN1CCN(c2c(F)cc3c(=O)c(C(=O)O)cn4c3c2OCN4C)CC1 | inactive | inactive | inactive | inactive | inactive | inactive | inactive |  | 
37 | COC(=O)Nc1nc2ccc(C(=O)c3ccccc3)cc2[nH]1 | inactive | 138 nM (active) and 1.53 µM (active) | 1.66 µM (active) | 84.1 nM (active) and 935 nM (active) |  | inactive |  |  | 
38 | C#CCN[C@@H]1CCc2ccccc21 | inactive | inactive |  | inactive |  | inactive | inactive |  | 
39 | COc1ccccc1OCC(O)COC(N)=O (centres undefined) | inactive | inactive |  | inactive | inactive | inactive | inactive |  | 
40 | COc1cnc(NS(=O)(=O)c2ccc(N)cc2)nc1 | inactive | inactive |  | inactive | inactive | inactive | inactive |  | 
41 | COc1nc(N)nc2c1ncn2[C@@H]1O[C@H](CO)[C@@H](O)[C@@H]1O | inactive | inactive |  | inactive | inactive | inactive |  | inactive | 2.93 µM (active)
42 | C[C@@H](CN1CC(=O)NC(=O)C1)N1CC(=O)NC(=O)C1 | inactive | inactive |  | inactive | inactive | inactive | inactive | inactive | inactive
43 | O=c1oc2c(O)c(O)cc3c(=O)oc4c(O)c(O)cc1c4c23 | inactive | inactive |  | inactive | inactive | inactive | inactive |  | 
44 | O=NN(CCCl)C(=O)NC1CCCCC1 | inactive | inactive | inactive | inactive |  | inactive | inactive | inactive | inactive
45 | CN(CCOc1ccc(CC2SC(=O)NC2=O)cc1)c1ccccn1 (centres undefined) | inactive | inactive |  | inactive | inactive | inactive | inactive |  | 
46 | CC(C)(Sc1cc(C(C)(C)C)c(O)c(C(C)(C)C)c1)Sc1cc(C(C)(C)C)c(O)c(C(C)(C)C)c1 | inactive | inactive | inactive | inactive |  | inactive | inactive |  | 
47 | NC(=O)c1cccc(N)c1 | inactive | inactive | inactive | inactive |  | inactive | inactive |  | 
48 | CC(C)C1CCC(C(=O)N[C@H](Cc2ccccc2)C(=O)O)CC1 (some centres undefined) | inactive | inactive |  | inactive | inactive | inactive | inactive |  | 
